Laboratory results published in PubChem BioAssay (NCI).
The panel holds about 83,000 compounds, 20% with a hit somewhere; the sample as a whole holds those more often.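 Testing used 96-well plates and a 48-hour single-concentration exposure. Example: -40 means 40% of the starting cells died.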 A number with no mark means an inactive call. Activity calls are given as the source filed them. How the source made its calls: active means growth percent below 10; inactive means the rest.

Assays:
Assay in all cases: NCI-60 one-dose screen, 48 h (100 = growth as untreated, 0 = no growth, -100 = all killed)
Conditions in all cases: 10 µM unless noted
SK-MEL-2 melanoma = tested on: SK-MEL-2 melanoma
EKVX NSCLC = tested on: EKVX NSCLC
SN12C renal = tested on: SN12C renal
UO-31 renal = tested on: UO-31 renal
TK-10 renal = tested on: TK-10 renal
ACHN renal = tested on: ACHN renal
CAKI-1 renal = tested on: CAKI-1 renal
A498 renal = tested on: A498 renal
CCRF-CEM leukemia = tested on: CCRF-CEM leukemia
MOLT-4 leukemia = tested on: MOLT-4 leukemia
RPMI-8226 leukemia = tested on: RPMI-8226 leukemia
OVCAR-8 ovarian = tested on: OVCAR-8 ovarian
OVCAR-5 ovarian = tested on: OVCAR-5 ovarian
OVCAR-4 ovarian = tested on: OVCAR-4 ovarian
SK-OV-3 ovarian = tested on: SK-OV-3 ovarian
IGROV1 ovarian = tested on: IGROV1 ovarian
OVCAR-3 ovarian = tested on: OVCAR-3 ovarian
NCI/ADR-RES ovarian = tested on: NCI/ADR-RES ovarian
SR leukemia = tested on: SR leukemia
HS 578T breast = tested on: HS 578T breast

## CSc1ccc(C(=O)Nc2ccc3nnn(/C(C#N)=C/c4ccccn4)c3c2)cc1
SK-MEL-2 melanoma
  growth: -82% (active)
EKVX NSCLC
  growth: -86.4% (active)
SN12C renal
  growth: -4.37% (active)
UO-31 renal
  growth: -100% (active)
TK-10 renal
  growth: -74% (active)
ACHN renal
  growth: -93.2% (active)
CAKI-1 renal
  growth: 4.99% (active)
A498 renal
  growth: 59.3%
CCRF-CEM leukemia
  growth: 12.6%
MOLT-4 leukemia
  growth: 12.1%
RPMI-8226 leukemia
  growth: -40.8% (active)
OVCAR-8 ovarian
  growth: 10%
OVCAR-5 ovarian
  growth: -77.4% (active)
OVCAR-4 ovarian
  growth: 37%
SK-OV-3 ovarian
  growth: 64.4%
IGROV1 ovarian
  growth: -44.9% (active)
OVCAR-3 ovarian
  growth: -30.8% (active)
NCI/ADR-RES ovarian
  growth: 11.2%

## CCCCOc1ccc(NC(=O)c2sc3nc(C)ccc3c2N)cc1
SK-MEL-2 melanoma
  growth: 49.2%
EKVX NSCLC
  growth: 6.14% (active)
SN12C renal
  growth: 21.1%
UO-31 renal
  growth: 1.84% (active)
TK-10 renal
  growth: -20.1% (active)
ACHN renal
  growth: -19.3% (active)
CAKI-1 renal
  growth: 26.5%
A498 renal
  growth: 37.1%
CCRF-CEM leukemia
  growth: 42%
MOLT-4 leukemia
  growth: 48%
RPMI-8226 leukemia
  growth: 32.4%
OVCAR-8 ovarian
  growth: 5.4% (active)
OVCAR-5 ovarian
  growth: 20.1%
OVCAR-4 ovarian
  growth: 1.32% (active)
SK-OV-3 ovarian
  growth: -15.9% (active)
IGROV1 ovarian
  growth: 17.7%
OVCAR-3 ovarian
  growth: 15.5%
NCI/ADR-RES ovarian
  growth: -39.3% (active)

## O=C(O)c1cccc(-c2ccc(/C=N/NC(=O)c3[nH]c4ccc(Br)cc4c3-c3ccccc3)s2)c1
SK-MEL-2 melanoma
  growth: 26.3%
EKVX NSCLC
  growth: 35.2%
SN12C renal
  growth: 57.5%
UO-31 renal
  growth: 47.9%
TK-10 renal
  growth: 86.8%
ACHN renal
  growth: 44.1%
CAKI-1 renal
  growth: 74.7%
A498 renal
  growth: 100%
CCRF-CEM leukemia
  growth: 31%
MOLT-4 leukemia
  growth: 45.3%
RPMI-8226 leukemia
  growth: 54.2%
OVCAR-8 ovarian
  growth: 44.9%
OVCAR-5 ovarian
  growth: 112%
OVCAR-4 ovarian
  growth: 42%
SK-OV-3 ovarian
  growth: 103%
IGROV1 ovarian
  growth: 37.9%
OVCAR-3 ovarian
  growth: 22.3%
NCI/ADR-RES ovarian
  growth: -22.5% (active)

## COc1ccc(-c2ccc(SCC(=O)NCCc3ccc(S(N)(=O)=O)cc3)nn2)cc1
SK-MEL-2 melanoma
  growth: 79.8%
EKVX NSCLC
  growth: 93.9%
SN12C renal
  growth: 87.3%
UO-31 renal
  growth: 76.8%
TK-10 renal
  growth: 87.9%
ACHN renal
  growth: 89.3%
CAKI-1 renal
  growth: 90.6%
A498 renal
  growth: 123%
CCRF-CEM leukemia
  growth: 66%
SR leukemia
  growth: 63.9%
RPMI-8226 leukemia
  growth: 49.6%
OVCAR-8 ovarian
  growth: 88.8%
OVCAR-5 ovarian
  growth: 102%
OVCAR-4 ovarian
  growth: 77.2%
SK-OV-3 ovarian
  growth: 71.1%
IGROV1 ovarian
  growth: 82%
OVCAR-3 ovarian
  growth: 121%
HS 578T breast
  growth: 89.8%
NCI/ADR-RES ovarian
  growth: 100%

## Nc1nc(C(F)(F)F)cs1
SK-MEL-2 melanoma
  growth: 108%
EKVX NSCLC
  growth: 94.5%
SN12C renal
  growth: 111%
UO-31 renal
  growth: 93.8%
TK-10 renal
  growth: 98.1%
ACHN renal
  growth: 113%
CAKI-1 renal
  growth: 96.7%
A498 renal
  growth: 114%
CCRF-CEM leukemia
  growth: 109%
SR leukemia
  growth: 101%
RPMI-8226 leukemia
  growth: 115%
OVCAR-8 ovarian
  growth: 105%
OVCAR-5 ovarian
  growth: 113%
OVCAR-4 ovarian
  growth: 108%
SK-OV-3 ovarian
  growth: 101%
IGROV1 ovarian
  growth: 107%
OVCAR-3 ovarian
  growth: 108%
HS 578T breast
  growth: 109%
NCI/ADR-RES ovarian
  growth: 104%

## COc1ccc2[nH]c(O)c(N=NC(=O)COc3ccc(NC(=O)Nc4ccccc4)cc3)c2c1
SK-MEL-2 melanoma
  growth: 43.6%
EKVX NSCLC
  growth: 65.4%
SN12C renal
  growth: 25%
UO-31 renal
  growth: 94.5%
TK-10 renal
  growth: 113%
ACHN renal
  growth: 94.2%
CAKI-1 renal
  growth: 82.5%
A498 renal
  growth: 71.7%
CCRF-CEM leukemia
  growth: 77.9%
SR leukemia
  growth: 52.8%
RPMI-8226 leukemia
  growth: 80%
OVCAR-8 ovarian
  growth: 9.54% (active)
OVCAR-5 ovarian
  growth: 72.3%
OVCAR-4 ovarian
  growth: 19.7%
SK-OV-3 ovarian
  growth: 42.3%
IGROV1 ovarian
  growth: 60.7%
OVCAR-3 ovarian
  growth: 65.5%
HS 578T breast
  growth: 14%
NCI/ADR-RES ovarian
  growth: 110%

## COc1ccc(-c2ccnc(SCc3cc4ccccc4[nH]c3=O)n2)cc1
SK-MEL-2 melanoma
  growth: 67.2%
EKVX NSCLC
  growth: 69.8%
SN12C renal
  growth: 49.1%
UO-31 renal
  growth: 68.4%
TK-10 renal
  growth: 85.2%
ACHN renal
  growth: 74.4%
CAKI-1 renal
  growth: 55.1%
A498 renal
  growth: 93.2%
CCRF-CEM leukemia
  growth: 48.1%
SR leukemia
  growth: 14.9%
RPMI-8226 leukemia
  growth: 65.5%
OVCAR-8 ovarian
  growth: 56.3%
OVCAR-5 ovarian
  growth: 82.1%
OVCAR-4 ovarian
  growth: 41.5%
SK-OV-3 ovarian
  growth: 82.4%
IGROV1 ovarian
  growth: 75%
OVCAR-3 ovarian
  growth: 81.6%
HS 578T breast
  growth: 48.2%
NCI/ADR-RES ovarian
  growth: 26.9%

## CC1=C(C#N)C2=NNCC(c3ccccc3)=NN2C(c2ccccc2)=C1
SK-MEL-2 melanoma
  growth: 113%
EKVX NSCLC
  growth: 99.7%
SN12C renal
  growth: 105%
UO-31 renal
  growth: 91.2%
TK-10 renal
  growth: 103%
ACHN renal
  growth: 110%
CAKI-1 renal
  growth: 99.8%
A498 renal
  growth: 132%
CCRF-CEM leukemia
  growth: 110%
SR leukemia
  growth: 96%
RPMI-8226 leukemia
  growth: 110%
OVCAR-8 ovarian
  growth: 111%
OVCAR-5 ovarian
  growth: 114%
OVCAR-4 ovarian
  growth: 112%
SK-OV-3 ovarian
  growth: 101%
IGROV1 ovarian
  growth: 109%
OVCAR-3 ovarian
  growth: 111%
HS 578T breast
  growth: 107%
NCI/ADR-RES ovarian
  growth: 112%

## Cn1cc(-c2nc(N)nnc2-c2c[nH]c3ccc(F)cc23)c2cccnc21
SK-MEL-2 melanoma
  growth: 85.6%
EKVX NSCLC
  growth: 62.3%
SN12C renal
  growth: 49.3%
UO-31 renal
  growth: 14.8%
TK-10 renal
  growth: 44.6%
ACHN renal
  growth: 14.9%
CAKI-1 renal
  growth: 12.6%
A498 renal
  growth: 36.8%
CCRF-CEM leukemia
  growth: 27.5%
SR leukemia
  growth: 17.8%
RPMI-8226 leukemia
  growth: 44.7%
OVCAR-8 ovarian
  growth: 50.3%
OVCAR-5 ovarian
  growth: 80.2%
OVCAR-4 ovarian
  growth: 70.7%
SK-OV-3 ovarian
  growth: 41.3%
IGROV1 ovarian
  growth: 22.3%
OVCAR-3 ovarian
  growth: 60.7%
HS 578T breast
  growth: 15.1%
NCI/ADR-RES ovarian
  growth: 52.1%

## CN(C)c1nc(NCCNS(=O)(=O)c2ccc(C3=Nc4c(N)nc(N)nc4NC(c4ccc(F)cc4)C3)cc2)nc(Nc2ccc(F)cc2)n1 (centres undefined)
SK-MEL-2 melanoma
  growth: 58.7%
EKVX NSCLC
  growth: 47.5%
SN12C renal
  growth: 42.7%
UO-31 renal
  growth: 82.9%
TK-10 renal
  growth: 65.9%
ACHN renal
  growth: 77.1%
CAKI-1 renal
  growth: 64.4%
A498 renal
  growth: 53.3%
CCRF-CEM leukemia
  growth: 8.67% (active)
SR leukemia
  growth: 0.331% (active)
RPMI-8226 leukemia
  growth: -6.35% (active)
OVCAR-8 ovarian
  growth: 43.5%
OVCAR-5 ovarian
  growth: 78.2%
OVCAR-4 ovarian
  growth: 40.8%
SK-OV-3 ovarian
  growth: 73.4%
IGROV1 ovarian
  growth: 38.6%
OVCAR-3 ovarian
  growth: 40.9%
HS 578T breast
  growth: 51.8%
NCI/ADR-RES ovarian
  growth: 98%

## Cc1nc(Nc2ncc(C(=O)Nc3c(C)cccc3Cl)s2)cc(N2CCN(CCCNC(=O)COc3ccc(C4CCC(=O)NC4=O)cc3)CC2)n1 (centres undefined)
SK-MEL-2 melanoma
  growth: 109%
EKVX NSCLC
  growth: 58.6%
SN12C renal
  growth: 25.2%
UO-31 renal
  growth: 38.4%
TK-10 renal
  growth: -7.44% (active)
ACHN renal
  growth: 8.27% (active)
CAKI-1 renal
  growth: -30.7% (active)
A498 renal
  growth: 7.95% (active)
CCRF-CEM leukemia
  growth: 95.1%
SR leukemia
  growth: 20%
RPMI-8226 leukemia
  growth: 76.4%
OVCAR-8 ovarian
  growth: 34%
OVCAR-5 ovarian
  growth: 26.3%
OVCAR-4 ovarian
  growth: 85.8%
SK-OV-3 ovarian
  growth: -17.9% (active)
IGROV1 ovarian
  growth: -45.2% (active)
OVCAR-3 ovarian
  growth: 72%
HS 578T breast
  growth: -16% (active)
NCI/ADR-RES ovarian
  growth: 106%

## O=C(NNc1ccccc1)n1c(=O)c2ccccc2c(=O)n1-c1ccccc1
SK-MEL-2 melanoma
  growth: 117%
EKVX NSCLC
  growth: 91.3%
SN12C renal
  growth: 85.9%
UO-31 renal
  growth: 81.5%
TK-10 renal
  growth: 95%
ACHN renal
  growth: 93.7%
CAKI-1 renal
  growth: 77.2%
A498 renal
  growth: 101%
CCRF-CEM leukemia
  growth: 99.5%
MOLT-4 leukemia
  growth: 91.3%
RPMI-8226 leukemia
  growth: 102%
OVCAR-8 ovarian
  growth: 96.7%
OVCAR-5 ovarian
  growth: 96.1%
OVCAR-4 ovarian
  growth: 97.6%
SK-OV-3 ovarian
  growth: 85.5%
IGROV1 ovarian
  growth: 96.4%
OVCAR-3 ovarian
  growth: 104%
NCI/ADR-RES ovarian
  growth: 98.3%
